High-throughput results: PubChem BioAssay, National Center for Advancing Translational Sciences (NCATS)
NS1 inh: qHTS Assay for Inhibitors of Influenza NS1 Protein Function | Potency, µM (highest dose often 46.1 µM), inactives show at the top dose activity, positive = more growth | 0.4% of 270,000 active | AID 2326, 2010; note: potency is the fitted concentration of half-maximal effect; actives are rising curves; nearly all actives have a fitted effect of over 50% in size
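In this qHTS, NS1 from influenza A is expressed in budding yeast, where it slows growth. Cells are switched from glucose to 2% galactose medium (pH 6.0, -URA), treated with compound, and growth recovery is read at OD600.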
Pf growth 96h: Primary qHTS for delayed death inhibitors of the malarial parasite plastid, 96 hour incubation; AID 504834, 2011; 6.9% of 320,000 active; Potency, µM (doses to about 28.7 µM), for the others: top-dose activity change, negative = inhibition, usual class: inhibitors; P. falciparum luciferase reporter growth, 96 h; active = well fitted inhibition curve with a large enough effect; inconclusive = small, poorly fitted or top-dose-only effect, or another doubt; inactive = no such curve, though single readings can be large or run the other way; note: potency is the fitted concentration of half-maximal effect; % is set by controls: 0 for no effect and ±100 for the full control effect
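Parasite growth measured via integrated firefly luciferase reporter in P. falciparum. Infected erythrocytes at 2% hematocrit, 0.05% parasitemia final were treated 96 hours at 37 C under 5% CO2, and luminescence was read.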
Cycloheximide cs: Cycloheximide Counterscreen for Small Molecule Inhibitors of Shiga Toxin; cell reporter, cycloheximide protein synthesis inhibition counterscreen; max response, %; 12% of 300,000 active; in the data active = max response mostly above about 13%, no sharp cut-off; inactive = mostly below about 14%; note: read at 38.3 µM for the half of the compounds with a filed dose; 0% is about no effect
SARS PLpro yeast-1: qHTS of Yeast-based Assay for SARS-CoV PLP; S. cerevisiae expressing SARS-CoV PLpro, growth rescue; Potency, µM (top dose mostly 32.9 µM), without a hit: at the top dose activity, positive = growth rescue, hits mostly activators; 0.19% of 330,000 active; AID 485353, 2010; note: potency is the fitted concentration of half-maximal effect; 0% is about no effect; nearly all actives have a fitted effect of over 55% in size
Pf growth 48h: Primary qHTS for delayed death inhibitors of the malarial parasite plastid, 48 hour incubation; 5.9% of 310,000 active; P. falciparum luciferase growth in erythrocytes, 48 h; Potency, µM (titrated, usually from 28.7 µM), without a hit: at the highest dose activity change, negative = inhibition, actives largely listed as inhibitors; AID 504832, 2011; active = well fitted inhibition curve with a large enough effect; inconclusive = small, poorly fitted or top-dose-only effect, or another doubt; inactive = no such curve, though single readings can be large or run the other way; note: potency is the fitted concentration of half-maximal effect; % is set by controls: 0 for no effect and ±100 for the full control effect
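Luciferase-expressing parasites in RBCs, 2% Hct / 0.1% parasitemia final; RPMI 1640 + 0.5% Albumax; 37 C, 5% CO2, one generation; luminescence read-out, lower signal = inhibition.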
Shiga inhibitor: A qHTS for Small Molecule Inhibitors of Shiga Toxin; 9.2% of 290,000 active; Vero cells, Shiga toxin protein synthesis inhibition reporter; inhibition, % at 38.7 µM; AID 2315, 2010; in the data active = inhibition mostly above about 28%, no sharp cut-off; inactive = mostly below about 43%; note: 0% is about no effect
Flu NS1 inh: Assay for Inhibitors of Influenza NS1 Protein Function: Hit Validation. activity change, negative = inhibition, % at 32.9 µM. AID 492980, 2010. shares compounds with NS1 inh. influenza NS1 function cell assay, 15-point titration. 1,400 tested, under 10 active; note: 0% is about no effect
SARS PLpro yeast-2: qHTS of Yeast-based Assay for SARS-CoV PLP: Hit Validation. shares compounds with SARS PLpro yeast-1. yeast expressing SARS-CoV PLpro, growth phenotype rescue. calls only. 19% of 1,000 active; call rule not given here
The depositor's hits bear a star; i = inactive; ? = inconclusive; nt = not tested or not shown; + = active, no number; [ ] = remark or other dose. A selection: hits, their analogues and other compounds. The true share with any hit is near 21%. Unless noted, calls come from the whole dose curve.

SMILES	NS1 inh	Pf growth 96h	Cycloheximide cs	SARS PLpro yeast-1	Pf growth 48h	Shiga inhibitor	Flu NS1 inh	SARS PLpro yeast-2
O=C(Cn1c(NCCO)nc2ccccc21)NCCc1ccc(F)cc1	1µM*	1%	7	?	?	-10	-4	i
CCOC(=O)N1CCN(C(=O)c2cc(COc3ccc(Cl)cc3OC)on2)CC1	-33%	?	-2	-9%	3%	-6	nt	nt
CCOC(=O)N1CCN(S(=O)(=O)c2ccc(C(=O)NNc3nc4c(C)cccc4s3)cc2)CC1	10µM*	?	-2	7.9µM*	?	7	?	+
Oc1c(CN2CCOCC2)cc(COCc2ccccc2)c2cccnc12	-83%	31%	28*	nt	2.6µM*	26	nt	+
Cc1nc(NC(=O)c2cc(-n3cnnc3)ccc2Cl)ccc1Br	-4%	-9%	-3	-2%	-11%	14	nt	nt
CCc1cccc(C)c1NC(=O)C1C2CCC(O2)C1C(=O)O (stereo not drawn)	2%	?	-4	2%	4%	-4	nt	nt
CCOc1ccc(N(CC(=O)NC2CCCCC2)C(=O)CCC(=O)Nc2cc(C)ccn2)cc1	-1%	27%	-7	7%	?	-13	nt	nt
COc1cccc(-n2c(SCc3cc(=O)oc4cc(O)c(O)cc34)nc3ccccc3c2=O)c1	?	?	-3	14µM*	34%	13	-15	i
Nc1c(Cl)cc(-c2[nH]c3cc(C(=O)NCCO)ccc3c(=O)c2O)cc1Cl	-62%	?	-2	?	?	-7	nt	+
C=CCn1c(SCC(=O)Nc2cc(C)ccc2OC)nnc1-c1ccco1	-53%	-24%	-9	?	-24%	-18	nt	i
CCN(CC)S(=O)(=O)c1ccc(NS(=O)(=O)c2cccs2)cc1	nt	-17%	-8	-1%	9%	6	nt	nt
Cc1cccc2sc(NNC(=O)c3ccc(S(=O)(=O)N4CCc5ccccc5C4)cc3)nc12	13µM*	5.2µM*	7	10µM*	?	8	?	+
Cc1ccc(SCc2nc(N)nc(Nc3ccccc3C)n2)cc1C	-12%	?	10	-24%	0%	8	nt	nt
CN(C)S(=O)(=O)c1ccc(C(=O)NCc2ccc3[nH]c4c(c3c2)CCCC4)cc1	16µM*	?	-3	3.5µM*	-21%	-5	11	+
O=C(Cc1ccc(Cl)cc1)c1c[nH]c(C(=O)NCCCn2ccnc2)c1	nt	?	4	-1%	?	9	nt	nt
CC(=O)Nc1ccc(NC(=O)C(C)OC(=O)CCC2CCCC2)cc1 (stereo not drawn)	nt	18%	nt	-1%	12%	nt	nt	nt
CC(=O)Nc1ccn(C2OC(C(COC(C)=O)NC(=O)C(Cc3ccccc3)NC(=O)OC(C)(C)C)C(OC(C)=O)C2OC(C)=O)c(=O)n1 (stereo not drawn)	nt	nt	-5	nt	nt	2	nt	nt
CC(NC(=O)Cn1cccc1C(=O)c1ccccc1)c1ccc2c(c1)OCCO2 (stereo not drawn)	nt	29%	-3	-1%	0%	-5	nt	nt
O=C(N/N=C\c1c(O)ccc2ccccc12)c1ccc(Cn2cccn2)o1	?	?	-2	?	?	-3	-5	i
Cc1cc(Cl)ccc1OCC(=O)N/N=C1\CC2C=CCC12 (stereo not drawn)	19%	-4%	-3	?	12%	-2	nt	i
CC1CCN(Cc2c(C#N)c3ccccc3n2C)CC1	-6%	nt	-3	-3%	-15%	-7	nt	nt
COc1ccc(CCN2CC(C(=O)NC3CCCCC3)CC2=O)cc1OC (stereo not drawn)	nt	?	28	5%	15%	14	nt	nt
CCOC(=O)N1CCN(S(=O)(=O)c2ccc(C(=O)NNc3nc4ccc(Cl)cc4s3)cc2)CC1	7.9µM*	?	1	10µM*	0%	-13	-16	+
